Laboratory results reported in the OligoGym collection.
Note: reference of the scale not given here.

What follows are sequences tested against FNTB (assay: pooled miR-30 sensor sort-seq; sequence = guide strand). Conditions: shRNA.
TCATCTAGCAGTTCCAAGCTGT was tested, and the sensor-assay potency score (higher = more potent) was 0.0729. With TAAACCTTGTCTGACTGGGGAG the sensor-assay potency score (higher = more potent) was -0.535. With TACAAGGTGGTTGAACTTGTAA the sensor-assay potency score (higher = more potent) was -0.905. With AAGAACTGAAGACCTCTTGGAT the sensor-assay potency score (higher = more potent) was -0.153. For TCATGCAACATGGCTCCGCTGC, the sensor-assay potency score (higher = more potent) was -1.29. With TCCACCAGCTTGTTGCAGCGGC the sensor-assay potency score (higher = more potent) was -1.13. With TTTGCCTGTTCTATGGACGTGA the sensor-assay potency score (higher = more potent) was 0.213. TTCTGTAGAAAGTATGTAGTGG gave a sensor-assay potency score (higher = more potent) of 0.598. With TTGAACTTGTAAGAACTGAAGA the sensor-assay potency score (higher = more potent) was -0.977. In the case of TTGACTGCTGCATATGTGGGTG, the sensor-assay potency score (higher = more potent) is reported as -0.313. Work on ATCTGTAGCCACTATCTGGGGG yielded a sensor-assay potency score (higher = more potent) of -0.8. TACTTTTGCCTGTTCTATGGAC was tested, and the sensor-assay potency score (higher = more potent) was -0.547. For TCTGTAGCCACTATCTGGGGGA, the sensor-assay potency score (higher = more potent) was 0.162. Work on TCCTCCTTCAAATCGCATCTGC yielded a sensor-assay potency score (higher = more potent) of -0.214. Work on TTGTAAGAACTGAAGACCTCTT yielded a sensor-assay potency score (higher = more potent) of 0.275. For TTGTCGAAGGCCTCTTTTCAGA, the sensor-assay potency score (higher = more potent) was -1.02.

These sequences were tested against FOXK1 in the same assay as above. Conditions: shRNA.
Work on TTGCTGCAAACTCTGCTGCCAG yielded a sensor-assay potency score (higher = more potent) of -1.02. In the case of TTCTTTGTGATAGAGCGACGTG, the sensor-assay potency score (higher = more potent) is reported as -0.986. TAAACTGTTCGTGGGAACCGCA showed a sensor-assay potency score (higher = more potent) of -0.882. In the case of TTGGGTCGCAAGGAGCTGCAAA, the sensor-assay potency score (higher = more potent) is reported as -0.645. TGATAGAGCGACGTGAACTGGA gave a sensor-assay potency score (higher = more potent) of 0.268. TTCAAAGAGAGGTTGTGCCGGA was tested, and the sensor-assay potency score (higher = more potent) was 0.647. TTGCCGGCTAAACTGTTCGTGG gave a sensor-assay potency score (higher = more potent) of -1.1. For TTTGACTCATCCTTGGGGCTGT, the sensor-assay potency score (higher = more potent) was 0.206. Sequence TGGATCTTGATGGCCGTGCTGG has a sensor-assay potency score (higher = more potent) of -0.887. Sequence ATGAGGAACTCGAACTCGCGGC has a sensor-assay potency score (higher = more potent) of -0.982. TTTGGGAATACCGGTACTCTGG was tested, and the sensor-assay potency score (higher = more potent) was -1.08. Work on TTTGATAAAGTAACGGTTCAAA yielded a sensor-assay potency score (higher = more potent) of -0.935.

Each sequence was assayed against FOXN4 in the same assay as above. Conditions: shRNA.
With TCCTCCATCTTGTCGATGCGGG the sensor-assay potency score (higher = more potent) was -1.47. TCAGTGTTCATGTCGGTGCTGA showed a sensor-assay potency score (higher = more potent) of -0.14. ATGTTGATGAAGTCTACAGGAG was tested, and the sensor-assay potency score (higher = more potent) was -1.25. Sequence ATTCCTGACATTATGGATGAGG has a sensor-assay potency score (higher = more potent) of -0.583. TTCAGAGACAGGTTGTGCCGCA was tested, and the sensor-assay potency score (higher = more potent) was 0.475. For TCAGCTTGTCCAACTCCTCAGG, the sensor-assay potency score (higher = more potent) was -0.891. TGAAGCTGTAGATCTCGCTCAC gave a sensor-assay potency score (higher = more potent) of 0.304. Sequence TAGATCTCGCTCACAGGCAGGC has a sensor-assay potency score (higher = more potent) of -0.142. With TTGAGATGAATGCACAGCCACG the sensor-assay potency score (higher = more potent) was -1.27. TGAGTTTCGAATAATTCCTGAC showed a sensor-assay potency score (higher = more potent) of -0.212. Sequence TTGCCATCTGCTGCAGCCGAGG has a sensor-assay potency score (higher = more potent) of -1.85.
